Assay outcomes as filed in PubChem BioAssay.
ATXN2 expr inh: reduces ATXN2 reporter expression in HEK-293 cells; HEK-293 ATXN2-luciferase reporter, luminescence, 24 h; Potency, µM (series often up to 57 µM), for inactives: at the highest dose activity change, negative = inhibition, usual class: inhibitors; 0.72% of 360,000 active; AID 1745845; also: potency is read from the fitted curve at half-maximal effect; % is scaled to controls: 0 for no effect and ±100 for the full control effect; nearly all actives have a fitted effect of over 55% in size
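qHTS (up to 57 uM final) was run with 24 h compound exposure of reporter cells at 37 °C. Each well was multiplexed: SteadyGlo luminescence measured ATXN2-luciferase expression after a fluorogenic Gly-Phe-AFC viability readout (25 uM final).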
TGFb inhibitor: blocks TGF-b signaling; HepG2 CAGA-GFP TGF-b/SMAD3 reporter, GFP fluorescence, 18 h; TGF-beta stimulated, 500 pg/mL final; Potency, µM (top dose mostly 46.1 µM), for the others: at the top dose activity, negative = inhibition, hits mostly inhibitors; AID 588855; 1.2% of 410,000 active; also: potency is read from the fitted curve at half-maximal effect; % is scaled to controls: 0 for no effect and ±100 for the full control effect; nearly all actives have a fitted effect of over 65% in size
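First, reporter cells (HEPG2 CAGA-GFP) rested 2 h at 37 degrees C. Next, compounds were pinned in and TGF-beta added to 500 pg/mL final. After 18 h, GFP was imaged per cell and summed per well.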
S2 tox: reduces viability in counter-screen for ATXN expression inhibitors; S2 cells (HEK-293 line with an ATXN2-luciferase reporter) viability, CellTiter-Fluor protease fluorescence, 24 h; Potency, µM (titrated, usually from 56.7 µM), actives largely listed as cytotoxic; 0.49% of 400,000 active; also: potency is read from the fitted curve at half-maximal effect; nearly all actives have a fitted effect of over 40% in size
DRD3 antagonist: antagonists of human D3 dopamine receptor. D3R cells, DiscoveRx beta-arrestin luminescence, antagonist mode; hits give low values. AID 652054. max response, negative = inhibition, %. 2.5% of 360,000 active; in the data active = max response below about -50%; inconclusive = no clear call, values can overlap the other calls; also: % is scaled to controls: 0 for no effect and ±100 for the full control effect
Target sequence (P35462 whole entry, looked up): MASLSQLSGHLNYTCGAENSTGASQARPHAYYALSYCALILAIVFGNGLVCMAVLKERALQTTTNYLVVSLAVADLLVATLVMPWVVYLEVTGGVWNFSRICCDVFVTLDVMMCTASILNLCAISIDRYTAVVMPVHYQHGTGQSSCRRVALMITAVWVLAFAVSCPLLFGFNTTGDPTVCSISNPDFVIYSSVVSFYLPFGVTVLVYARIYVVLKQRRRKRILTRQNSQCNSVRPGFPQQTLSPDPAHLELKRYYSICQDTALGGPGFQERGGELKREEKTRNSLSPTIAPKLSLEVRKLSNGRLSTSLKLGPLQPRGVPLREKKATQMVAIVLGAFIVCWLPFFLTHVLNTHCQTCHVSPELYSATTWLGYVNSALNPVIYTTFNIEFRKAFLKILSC
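Cells expressing the human receptor were seeded at 1500 cells/well, incubated overnight at 37 degrees C in 5% CO2, then exposed to library compounds with dopamine controls for 90 minutes at 37 degrees C before luminescent detection.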
DRD3 agonist: activates the human D3 dopamine receptor; D3R DiscoveRx beta-arrestin cells, luminescence, 90 min; max activation, %; 0.58% of 410,000 active; AID 652048; in the data active = max activation above about 30%; also: 0% is about no effect
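Cells at 1500/well, incubated overnight, then treated with pinned compounds (dopamine as control) for 90 min at 37 degrees C. DiscoveRx reagent added for 30 - 60 minutes at room temperature; luminescence read.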
HepG2 tox: counter-screen for TGF-b inhibitors: cytotoxicity in HepG2 cells. HepG2 CAGA-GFP viability, ATP luminescence, 18 h. Potency, µM (series often up to 46.1 µM), for inactives: at the top dose activity change, negative = cytotoxicity, most hits filed as cytotoxic. 0.76% of 410,000 active; also: potency is read from the fitted curve at half-maximal effect
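CellTiter-Glo luminescence gave cytotoxicity after 18 hours at 37 degrees C. The cells were HepG2 CAGA-GFP in 1% FBS DMEM, stimulated with 500 pg/mL TGF-beta after compound addition. %Activity was normalised to no-cell wells (complete cell-killing) and DMSO (no toxicity), and curves were fitted and classified.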
Starred values were filed as active, the others as inactive; i = inactive; ? = inconclusive; . = not tested or not shown. Rows were chosen to be rich in hits. Some 4.8% of all compounds tested hit in one or more screens of this group. Unless noted, calls follow the shape of the dose curve; as a rule, active = well fitted curve in the direction sought with a large enough effect; inconclusive = small, poorly fitted or top-dose-only effect, or another doubt; inactive = no such curve, though single readings can be large; an effect the other way counts as inactive or inconclusive.

SMILES	ATXN2 expr inh	TGFb inhibitor	S2 tox	DRD3 antagonist	DRD3 agonist	HepG2 tox
O=C(COc1ccc(F)cc1)Nc1ccc(S(=O)(=O)N(Cc2ccccc2)c2ccccc2)cc1	-16.1%	-4.5%	i	.	-18.4	-3.4%
Cn1c(-[n+]2c(-c3ccccc3)cc(-c3ccccc3)cc2-c2ccccc2)nc2c([N+](=O)[O-])cccc21	?	?	i	-60.1*	-12.2	-2.9%
COc1ccc(OCC(=O)NCC(c2ccc(Cl)cc2)N2CCCCC2)cc1 (stereo not given)	-21.3%	-25.7%	?	.	-18.0	-24.3%
CC1(C)S[C@@H]2C(C(=O)O)NC(=O)N2C1C(=O)O (stereo not given in full)	.	-3.8%	.	.	.	13.3%
C=C1C=C(C)n2ncc(C(=O)Nc3ccc(NC(C)=O)c(Cl)c3)c2N1	.	-3.5%	.	.	.	-13.4%
CC(=O)/C(N=Nc1c(C)n(C)n(-c2ccccc2)c1=O)=C(\C)O	4.1%	5.5%	i	2.4	2.9	-3.7%
Cc1ccc(CC(=O)Nc2cc(C)ccn2)cc1	8.0%	-11.4%	i	-13.5	5.2	-5.3%
C=CC(=O)Nc1cccc(Nc2nc(NC3CCC(N(C)C)CC3)nc3c2ncn3C(C)C)c1 (stereo not given)	0.0306µM*	.	.	.	.	.
CC(C)N(c1ccc(C=O)cc1)C(C)C	.	-0.1%	.	.	.	6.7%
CCC(Sc1nc(-c2ccccc2)[nH]c1S(=O)(=O)c1ccc(C)cc1)C(=O)O (stereo not given)	15.2%	-17.0%	i	.	8.4	3.5%
O=C1CSC(=S)N1Cc1cccnc1	?	7.94µM*	?	0.0	-5.5	-26.3%
CCc1ccc(C(=O)c2cn(CC(=O)Nc3cc(OC)ccc3OC)c3ccc(Cl)cc3c2=O)cc1	-2.4%	0.6%	i	.	-21.6	1.4%
O=C(Nc1ccccc1Cl)c1cc(C2CCCN(S(=O)(=O)c3cccs3)C2)on1 (stereo not given)	-11.9%	?	i	5.7	4.5	11.2µM*
COc1cc(OC)cc(C(=O)Nc2ccc3nc4c(c(Nc5ccc(OC)c(OC)c5)c3c2)CCCC4)c1	20µM*	12.6µM*	28.2µM*	.	-20.6	15.8µM*
Cc1cc(C)nc(Nc2nc(C(N)Cc3ccc(Cl)cc3)cs2)n1 (stereo not given)	?	15.8µM*	?	11.2	-2.4	-95.2%
O=C(CCSc1ccc(Cl)cc1)c1ccco1	.	11.2µM*	?	5.8	1.7	-87.2%
C[C@@H]1C[C@@H]2OC(=O)[C@]3(C)[C@H]2[C@@H](OC3(C)O)[C@]2(C)C(=O)C=C[C@H]12 (stereo not given in full)	-20.0%	-4.7%	i	-53.2*	-21.1	-54.5%
O=C(Nc1ccc(F)c(Cl)c1)N1CCN(C(=O)c2nsc3ccccc23)CC1	.	.	.	.	1.6	-24.8%
COc1ccc(Br)cc1/C(C)=N/NC1=NCCN1	-36.9%	?	i	-52.0*	-20.2	-30.8%
c1ccc2sc(SCSc3nc4ccccc4s3)nc2c1	.	-11.3%	i	-5.1	5.2	-41.5%
COc1cc2c(cc1OC)C(C1C(=O)CCCC1=O)N(C(=O)CCl)CC2 (stereo not given)	.	-19.0%	i	17.1	-1.6	8.0%
COc1ccc(-c2cc3c(=O)n(CC(=O)NCCCN4CCN(Cc5ccccc5)CC4)ncn3n2)cc1	.	1.9%	i	-66.9*	-15.3	9.2%
CC1(C(=O)Nc2ccc3c(c2)OCO3)CCN1C(=O)Cc1cccs1 (stereo not given)	13.3%	-14.8%	?	-101.5*	-28.0	-16.3%
Oc1ccc(N=Nc2nc(-c3ccccc3)c(-c3ccccc3)[nH]2)cc1	10.5%	-30.1%	11.2µM*	-53.0*	-9.5	-28.0%
CCCCSc1nc2c([nH]1)c(=S)n(C)c(=O)n2C	?	5.01µM*	?	-4.5	5.8	-53.6%
COc1ccc(-c2csc3ncnc(N4CCN(c5ccccc5OC)CC4)c23)cc1	31.6µM*	?	?	72.1	20.3	-1.5%
Oc1ccccc1N1CCN(c2ncnc3scc(-c4ccccc4)c23)CC1	-23.6%	?	i	106.1	38.8*	-22.2%
